Measured values taken from PubChem BioAssay AID1578 (Sanford-Burnham Center for Chemical Genomics, 2009).
About 3,000 (1%) of roughly 290,000 compounds were called active. Cut-off read from the data, not from the text of the source: active = inhibition mostly above about 36% (no sharp cut-off); inactive = mostly below about 34%. What follows is part of a selection rich in actives, with near analogues and random picks from the rest.

Assay: NOD1 signaling inhibitors, primary screen, cell-based, luminescence, uHTS (AID 1578);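 note: HEK-293T reporter cells stimulated with the NOD1 agonist gamma-tri-DAP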
Details: NOD1-driven NF-kB luciferase reporter cells, at 4 µM, hits give high values

Row | Compound | inhibition
1 | COc1ccc(S(=O)(=O)NC(Cc2ccccc2)C(=O)O)cc1 (centres undefined) | -1.3% (inactive)
2 | Nc1nc(-c2ccc(NC(=O)c3ccco3)cc2)cs1 | -4.3% (inactive)
3 | O=C(NCCN1C(=O)S/C(=C\c2ccc(F)cc2)C1=O)c1cccc(S(=O)(=O)N2CCOCC2)c1 | 21.8% (inactive)
4 | Nc1cccc2c1C(=O)N(C(=O)/C=C/c1cccc(Br)c1)C2=O | 3.9% (inactive)
5 | CC(=O)NC1=C(NC2CCS(=O)(=O)C2)C(=O)c2ccccc2C1=O (centres undefined) | -32.3% (inactive)
6 | Cc1ccc(NC(=O)c2cncc(Br)c2)c([N+](=O)[O-])c1 | 5.4% (inactive)
7 | COc1ccc2c(C)cc(SC3CCOC3=O)nc2c1 (centres undefined) | -1.1% (inactive)
8 | COC(=O)CSc1nnc(CNC(=O)c2cccs2)n1-c1cccc(C)c1 | -22.2% (inactive)
9 | CN1C=CC=C/C1=C1\SC(=S)N(N)C1=O | -40.2% (inactive)
10 | O=C(/C=C/c1ccccc1)Nc1cc(C(=O)O)cc(C(=O)O)c1 | -46.3% (inactive)
11 | COc1ccc(C(CCN(Cc2ccc(OC)c(OC)c2)C(=O)CCl)c2ccccc2)cc1 (centres undefined) | 82.9% (active)
12 | COc1ccc(C(=O)NCCOC(C)C)cc1OC1CCN(C(C)=O)CC1 | -13.7% (inactive)
13 | CCO[C@@H]1OC(C(=O)N2CCN(C)CC2)=C[C@H](c2csc3ccccc23)[C@H]1CCCO | -18% (inactive)
14 | Cc1coc2cc3oc(=O)c4c(c3cc12)CCCC4 | -30.5% (inactive)
15 | CCOC(=O)COc1ccc2c(C)cc(=O)oc2c1C(=O)c1ccccc1 | 5.9% (inactive)
16 | COc1ccc(/C=C2/Sc3ccc(C(=O)NCCCN4CCOCC4)cc3NC2=O)cc1OC | 29.5% (inactive)
17 | Cc1cc(C(=O)N/N=C/c2ccc([N+](=O)[O-])o2)c(C)o1 | 1.4% (inactive)
18 | Cc1occc1C(=O)O/N=C(\N)c1ccccc1 | -8.7% (inactive)
19 | Cn1c(-c2csc(-c3ccccc3)n2)n[nH]c1=S | -29.3% (inactive)
20 | CC(C)Nc1nnc(SCC(=O)Nc2ccc3c(c2)C(=O)c2ccccc2C3=O)s1 | 83.7% (active)
21 | COc1ccc(C2NCCn3cccc32)cc1 (centres undefined) | 112% (active)
22 | CCOC(=O)/C(C#N)=N/Nc1c(S(=O)(=O)Cc2ccco2)csc1C(=O)OC | -12.9% (inactive)
23 | CCCCNc1nc2ccccc2n1CC(=O)Nc1ccc2c(c1)OCCO2 | -11.5% (inactive)
24 | COc1ccccc1C(=O)N/C(=C\c1cn(S(=O)(=O)N(C)C)c2ccccc12)C(=O)NCCN1CCOCC1 | -15% (inactive)
25 | O=C(Nc1cccc(Cl)c1)N(Cc1nc2ccccc2c(=O)[nH]1)Cc1cccs1 | -26.5% (inactive)

Row | Compound | inhibition
26 | CC(C)c1ccc(/C=N/NC(=O)CC(=O)NCc2ccccc2)cc1 | -41.2% (inactive)
27 | CCOC(=O)c1c(/N=C/N(C)C)sc(C=O)c1-c1ccccc1 | -24.2% (inactive)
28 | COc1ccc(-c2nnc(SC(=O)N3c4ccccc4Sc4ccccc43)o2)cc1 | 65.2% (active)
29 | CC1CCc2c(c3ccccc3n2C(=O)CCl)C1 (centres undefined) | 74.2% (active)
30 | CC(C)(C)C1CCC(=O)N(CCSc2ccccc2)CC1 (centres undefined) | -65% (inactive)
31 | CC(C)CSC1=NSC2=NC(=O)/C(=C\c3cccs3)C(=N)N12 | 41.8% (inactive)
32 | CC(=O)c1cccc(NC(=O)c2ccc3c(Cl)c4c(nc3c2)CCCC4)c1 | -3.3% (inactive)
33 | Cc1nc2c3cc(Cl)ccc3n(CCN3CCCCC3)c2s1 | -5.1% (inactive)
34 | COc1ccc(CN2CCC(n3nccc3NC(=O)c3ccc4c(c3)OCO4)CC2)cc1C | -12.5% (inactive)
35 | COC(=O)C1CC23C=CCN4CCC5(c6ccccc6NC15C2C)C43 (centres undefined) | 46.8% (active)
36 | CN1CCN(C(c2ccc(C(F)(F)F)cc2)c2ccc3cccnc3c2O)CC1 (centres undefined) | 23.8% (inactive)
37 | CN(CCC#N)c1ccc(/C=C(\C#N)c2ccccn2)cc1 | 30.9% (inactive)
38 | CC(=O)Oc1c(I)cc(I)cc1C(=O)Nc1ccc(Cl)cc1 | 85.8% (active)
39 | CCCC(=O)Nc1nc2c(s1)COc1ccccc1-2 | 48.7% (inactive)
40 | COC(=O)c1cccc(N(C(=O)c2cnccn2)C(C(=O)NCc2ccccc2)c2ccco2)c1 (centres undefined) | -29.2% (inactive)
41 | CCCCN(CCCC)c1ncnc2nc[nH]c12 | 84.5% (active)
42 | Cc1nn(CC(=O)c2ccc(Cl)s2)c(C)c1[N+](=O)[O-] | -20.3% (inactive)
43 | O=C(Nc1nc(-c2cccs2)cs1)c1ccc(Cl)s1 | -18.7% (inactive)
44 | CCCC[C@@H]1CNC(=S)N1CCc1cccc(F)c1 | -29.2% (inactive)
45 | Brc1ccc(OCc2ccccc2)c(CNCc2ccncc2)c1 | 44.1% (inactive)
46 | COc1ccc2c(CC(=O)Nc3ccccc3OC)coc2c1 | 57.6% (active)
47 | O=C(Nn1cc(C(=O)Nc2ccc(F)cc2F)c2ccccc2c1=O)c1cnccn1 | -21.1% (inactive)
48 | Cc1nc2sc3c(NCc4ccco4)ncnc3c2c2c1COC(C)(C)C2 | 20.3% (inactive)
49 | O=C(O)c1ccccc1C(=O)Nc1cccc([N+](=O)[O-])c1 | -0.9% (inactive)
